High-throughput results as filed in PubChem.
Most compounds without a hit are left out; they make up all but 1.9% or so of the library.
dFosB act: activators of delta FosB homodimer, primary screen, biochemical, fluorescence polarization, TAMRA-CDK5 oligo, single point | Protein FosB (Mus musculus), P13346 | purified delta FosB; percent of positive-control signal above neutral wells | activation, % at 25 µM | hit rate 0.99% among 340,000 | AID 493131, 2011;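 active = mean activation above about 17%, with every replicate also reaching it, limit read from the data, passing the limit was not always enough; inconclusive = only one of the two conditions met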
Target sequence (P13346 whole entry, looked up): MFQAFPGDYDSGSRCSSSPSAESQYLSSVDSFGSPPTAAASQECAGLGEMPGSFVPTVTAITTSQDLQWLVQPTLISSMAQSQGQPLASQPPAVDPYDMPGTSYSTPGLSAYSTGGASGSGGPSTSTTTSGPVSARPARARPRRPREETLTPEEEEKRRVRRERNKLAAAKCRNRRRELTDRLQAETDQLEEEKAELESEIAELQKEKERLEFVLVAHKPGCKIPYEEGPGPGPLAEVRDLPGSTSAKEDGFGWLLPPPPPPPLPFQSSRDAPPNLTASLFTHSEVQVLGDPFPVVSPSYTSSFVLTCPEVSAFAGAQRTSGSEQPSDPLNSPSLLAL
p47phox inh: p47phox/p22phox peptide binding inhibitors, primary screen, biochemical, uHTS, NADPH oxidase regulatory subunit; Neutrophil cytosol factor 1 (Homo sapiens), P14598; fluorescence polarization, 2 h; inhibition, % at 24.7 µM; hit rate 0.53% among 220,000;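 active = inhibition above about 30%, limit read from the data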;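 note: 0% = p47phox with labelled peptide and 100% = labelled peptide alone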
Efa HMGR inh: inhibitors of E. faecalis class II HMGR, primary screen, biochemical, Enterococcus faecalis. HMG-CoA reductase (Enterococcus faecalis, mvaE). purified E. faecalis HMGR, NADPH absorbance 340 nm kinetic. inhibition, % at 10 µM. hit rate 0.41% among 190,000. AID 1066, 2008;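 active = inhibition above a set limit, the median over all tested compounds plus 3 SD, cut at about 9.5% in these data; inconclusive = no clear call, values can overlap the other calls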;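 note: enzyme runs in reverse so mevalonate oxidation gives rising NADPH absorbance; 0% = complete reaction with DMSO and 100% = background rate lacking mevalonate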
14-3-3 Bad PPI: inhibitors of 14-3-3 zeta/Bad binding, primary screen, biochemical, TR-FRET, bovine 14-3-3 zeta | 14-3-3 protein zeta/delta (Bos taurus), P63103 | TR-FRET 14-3-3zeta/Dy647-pBad peptide displacement, 1 h | inhibition, % at 21.7 µM | hit rate 0.71% among 220,000;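 active = inhibition above about 70%, limit read from the data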;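 note: 0% = full 14-3-3 plus peptide FRET controls and 100% = background without 14-3-3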
Target sequence (P63103 whole entry, looked up): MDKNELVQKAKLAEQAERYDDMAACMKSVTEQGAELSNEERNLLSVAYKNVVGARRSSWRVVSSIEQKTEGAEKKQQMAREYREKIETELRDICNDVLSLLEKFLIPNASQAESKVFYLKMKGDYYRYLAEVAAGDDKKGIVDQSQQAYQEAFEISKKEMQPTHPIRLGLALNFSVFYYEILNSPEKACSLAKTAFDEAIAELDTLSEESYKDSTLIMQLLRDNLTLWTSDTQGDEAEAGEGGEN
Starred values were filed as active, the others as inactive; ? = inconclusive; . = no result given; + = active, no number; [ ] = another dose, or the depositor's remark.

SMILES | dFosB act | p47phox inh | Efa HMGR inh | 14-3-3 Bad PPI
COc1cc(NC(=S)N2CCN(Cc3ccccc3)CC2)cc(OC)c1 | -15.5 | -3.4 | -0.4 | -15.6
COc1nccnc1NS(=O)(=O)c1ccc(N=Cc2c(C)[nH]n(-c3ccc(C)c(C)c3)c2=O)cc1 | -0.2 | -11.3 | -4.2 | 5.0
COc1ccc(C(=O)OCC(=O)c2ccc(F)cc2)cc1OC | -13.9 | . | . | .
COc1ccc(C(C)=O)cc1CSc1nc2ccccc2c(=O)n1-c1ccccc1 | -2.7 | 27.1 | -6.5 | 39.5
O=C(N/N=C/c1cccnc1)c1ccc(NC(=O)c2cccc(Cl)c2)cc1 | 45.5* | . | . | .
N#C/C(=C\c1ccc(C(=O)O)cc1)c1nc2sc3c(c2c(=O)[nH]1)CCCC3 | -16.5 | 103.8* | . | 38.1
O=C(NCc1ccco1)C1CCCN(S(=O)(=O)c2cc(Cl)ccc2Cl)C1 (stereo not drawn) | -1.0 | . | . | .
Nc1ccc2nc(CN3CCOCC3)[nH]c2c1 | -3.6 | -7.8 | -3.0 | 90.8*
NC(=O)c1ccc(NC(=O)COC(=O)CCc2ccc(S(=O)(=O)N3CCCCC3)cc2)cc1 | 12.1 | -7.6 | -6.0 | -18.6
Nc1nc(NCCCN2CCOCC2)nc(Nc2cccc(F)c2)c1[N+](=O)[O-] | 25.8* | -2.5 | . | 5.3
COc1ccc(CN2CCN(C(=O)CC(C)C)CC2)c2ccccc12 | -3.3 | 0.1 | 3.4 | 83.2*
COc1ccc(/C=N/NC(=S)Nc2ccccc2[N+](=O)[O-])cc1O | -7.4 | 9.7 | -6.1 | 5.4
O=C(Nc1nnc(C2=COCCO2)o1)c1ccc(Cl)cc1 | 0.8 | -11.9 | 1.5 | 2.5
CC1(C)NC(=O)N(CC(=O)N2CCN(c3cccc(Cl)c3)CC2)C1=O | -1.1 | . | . | .
Cc1ccc2nc(C)cc(Nc3ccc4c(c3)OCCO4)c2c1 | 30.5* | -10.0 | -4.8 | 13.7
CC1CCCN(CCCOc2ccccc2-c2ccccc2)C1 (stereo not drawn) | -8.9 | 31.0* | 0.0 | 10.1
CCOC(=O)C1=C(c2ccccc2)NC(N)=NC1c1ccc(OCc2ccc(C(=O)OC)cc2)cc1 (stereo not drawn) | -50.3 | 83.6* | . | 89.9*
CN1CCc2c(sc(NC(=O)c3ccc(S(=O)(=O)N4CCCCCC4)cc3)c2C(N)=O)C1 | 53.5* | . | . | .
CCn1cc(C=C2C(=O)c3ccccc3C2=O)c2ccccc21 | -3.3 | 75.1* | -3.2 | -306.1
CCn1ncc(-c2ccnc3cc(C(=O)O)nn23)c1C | 1.1 | 9.0 | -3.1 | 70.4*
COc1ccc(/C=N/NC(=O)c2cc(OC)c(OC)c(OC)c2)cc1CN1CCc2cc(OC)c(OC)cc2C1C (stereo not drawn) | -13.4 | 2.5 | -2.8 | 5.4
COc1ccc(C)cc1NC(=O)C(Sc1nnnn1C)c1ccccc1 (stereo not drawn) | -5.1 | -10.4 | 14.6* | -6.1
CCCCn1c(SCC(=O)Nc2nc(C)cs2)nnc1-c1cccnc1 | -3.4 | 2.7 | 0.4 | 3.7
CCCc1cc(=O)oc2cc(C)c3c(C)coc3c12 | -4.0 | 3.6 | -8.0 | -7.0
COC(=O)C(C)N(c1ccc(C)cc1)S(=O)(=O)c1c(C)[nH]c(=O)[nH]c1=O (stereo not drawn) | -1.5 | 3.8 | -2.1 | 4.2
SMILES | dFosB act | p47phox inh | Efa HMGR inh | 14-3-3 Bad PPI
Cc1ccc(-c2nnc(N(C)C(=O)C3CCCO3)s2)cn1 (stereo not drawn) | -3.9 | 1.9 | -5.2 | 75.1*
Cc1ccc(NC(=O)CSc2nc3c(c(=O)[nH]2)CCCC3)cc1C | 6.0 | . | . | .
CC(=O)Oc1cccc(N2C(=O)C3C4C=CC(C4)C3C2=O)c1 (stereo not drawn) | -0.6 | 0.6 | 0.6 | -16.1
COc1ccc(-c2cc(C(F)(F)F)nc(SCC(=O)NCc3cccs3)n2)cc1 | 15.2 | -3.5 | -2.2 | 3.8
O=C(Nc1cccc(-c2cn3ccccc3n2)c1)C1CC1 | 0.3 | 67.0* | 3.3 | 5.4
CCOC(=O)c1sc(N)c(C(=O)OCC)c1C | . | -17.2 | . | -7.0
O=C(NNC(=O)C1CCN(Cc2ccccc2)CC1)c1cccs1 | -3.3 | 4.8 | -0.8 | 73.4*
O=C(O)CCCCCN1C(=O)C2CCCCC2C1=O (stereo not drawn) | 14.0 | -3.9 | 0.1 | -8.5
C=CCc1c(C)nc(-c2ccccc2)nc1N/N=C(\C)c1ccc(N)cc1 | -6.2 | -0.8 | -3.6 | 74.2*[fluorescence artefact?]
Nc1cc(Cl)ccc1Oc1ccc(Cl)cc1 | -4.4 | -10.3 | -1.6 | 80.5*
Cc1ccc(-c2nnc(CSc3nc4cc5c(cc4cc3C)OCO5)o2)cc1 | -1.7 | -8.8 | -3.8 | -6.3
COc1ccc(C(=O)N2CCCc3ccccc32)cc1 | 0.5 | -11.2 | -6.1 | 87.8*
Cc1ccc(NC(=O)CCCN2C(=O)/C(=C/C=C/c3ccccc3)SC2=S)cc1 | -7.1 | -30.6 | -3.5 | 4.5
Cc1ccc(Cl)cc1N1CCN(C(=O)c2ccc3nc[nH]c3c2)CC1 | -5.8 | 122.9* | -1.6 | -1.3
O=C(COC(=O)C1CCN(C(=O)c2ccc(Cl)cc2)CC1)Nc1ccccc1F | -8.4 | . | . | .
C#CCOCCOCCOCCNc1nc(N2CCN(C(=O)[C@H](Cc3cc4ccccc4[nH]3)n3cc([C@@H](N)C(C)CC)nn3)CC2)nc(N2CCN(C(=O)[C@H](Cc3cc4ccccc4[nH]3)n3cc([C@@H](N)Cc4ccc(O)cc4)nn3)CC2)n1 (stereo partly drawn) | . | 79.4* | -2.8 | 42.5
Cc1cc(C)c2sc(N(CCCN(C)C)C(=O)c3ccc(S(=O)(=O)N4CCc5ccccc5C4)cc3)nc2c1 | 100.4* | . | . | .
C#CCOCCOCCOCCNc1nc(N2CCN(C(=O)C(Cc3cc4ccccc4[nH]3)n3cc(C(N)Cc4ccc(O)cc4)nn3)CC2)nc(N2CCN(C(=O)C(Cc3cc4ccccc4[nH]3)n3cc(C(N)Cc4ccc(O)cc4)nn3)CC2)n1 (stereo not drawn) | . | 64.7* | -3.6 | -24.3
Cc1ccc(OCC(=O)c2c(O)c3ccccc3oc2=O)cc1C | -7.6 | -23.7 | 1.3 | 74.2*
Cc1ccc2sc(N(CCCN(C)C)C(=O)c3nc4ccccc4s3)nc2c1C | -31.5 | 32.0* | -3.3 | 21.1
CCOc1cccc2cc(C(=O)NCc3cccnc3)c(=O)oc12 | -4.3 | 1.3 | -2.9 | -2.9
CNC(=O)OCc1cccc(COC(=O)NC)n1 | -3.3 | 39.1* | -1.9 | 30.6
CCc1ccc(-c2nc(-c3ccncc3)no2)cc1 | -10.1 | -7.9 | -9.6 | -3.1
Cc1cc(NC(=O)c2cc(-c3ccccn3)nc3ccc(Br)cc23)no1 | 57.8* | . | . | .
CCN(c1ccccc1)S(=O)(=O)c1ccc(Cl)c(NC(=O)CN2CCN(C)CC2)c1 | 2.7 | . | . | .
SMILES | dFosB act | p47phox inh | Efa HMGR inh | 14-3-3 Bad PPI
CCC(C(=O)O/N=C(\N)c1cccc(C)c1)c1ccccc1 (stereo not drawn) | 0.5 | -5.6 | 0.6 | .
CNC(=O)c1ccc(NC(=O)c2cc(S(=O)(=O)N3CCOCC3)ccc2N2CCCC2)cc1 | -5.1 | . | . | .
CN(C)c1ccnc2sc3c(SCc4ccc(Cl)cc4)ncnc3c12 | -11.6 | -13.6 | -2.0 | -13.7
CC(C)(C)C(=O)NC(CC(=O)O)c1ccccc1 (stereo not drawn) | -5.7 | -7.9 | 4.5 | -18.9
Oc1ccccc1Nc1ncnc2c1oc1ccccc12 | -3.6 | 1.6 | -13.1 | 73.5*
Cc1cccc(C)c1OCCOC(=O)c1n[nH]c2ccccc12 | -7.5 | -6.4 | 8.5 | 89.0*
O=[N+]([O-])c1ccc(Nc2nc(N/N=C\c3ccc4c(c3)OCO4)nc(N3CCCCC3)n2)cc1 | 63.1* | -0.5 | -4.0 | 2.7
COc1ccc(C(=O)N2CCN(c3nc4ccccc4o3)CC2)cc1OC | -2.4 | -12.3 | 0.4 | -2.0
O=C(CCC(=O)Nc1ccc(F)cc1)N/N=C/c1ccccc1 | 18.3* | . | . | .
